Measurements from PubChem BioAssay.
Calls of active or inactive are those of the source.

Key:
[1] = small molecules captured by biotinylated probe aFSTL3 – biochemical, small-molecule microarray, fluorescence 635/667, stem cell growth factor project, primary screen (AID 1064); settings: higher = more signal;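 further: measures binding of the biotinylated anti-FSTL3 antibody to printed compounds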
[2] = binders from COS7 lysate, DM2A8 probe, primary screen, torsin A project, cell lysate, small-molecule microarray, fluorescence 635/667 (AID 1065); settings: higher = more signal, COS7 lysate expressing mutant human TOR1A
[3] = small molecules captured by biotinylated probe aFGF2 – biochemical, small-molecule microarray, fluorescence 635/667, stem cell growth factor project, primary screen (AID 1067); settings: higher = more signal;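 further: measures binding of biotinylated aFGF2 protein to printed compounds on slides; z-score merges feature fluorescence and signal-to-noise across triplicate slides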
[4] = small molecules captured by biotinylated probe aFGF10 – biochemical, small-molecule microarray, fluorescence 635/667, stem cell growth factor project, primary screen (AID 1071); settings: higher = more signal;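 further: score merges 667 nm spot intensity and signal to noise from triplicate slides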
[5] = biological target: Neurogenic locus notch homolog protein 2 (Homo sapiens) (UniProt Q04721); assay: small molecules binding Notch2 protein – biochemical, small-molecule microarray, 635 nm fluorescence, stem cell growth factors, primary screen (AID 1073); settings: higher = more signal
Neurogenic locus notch homolog protein 2 (Homo sapiens), sequence (Q04721 whole entry, looked up, canonical isoform): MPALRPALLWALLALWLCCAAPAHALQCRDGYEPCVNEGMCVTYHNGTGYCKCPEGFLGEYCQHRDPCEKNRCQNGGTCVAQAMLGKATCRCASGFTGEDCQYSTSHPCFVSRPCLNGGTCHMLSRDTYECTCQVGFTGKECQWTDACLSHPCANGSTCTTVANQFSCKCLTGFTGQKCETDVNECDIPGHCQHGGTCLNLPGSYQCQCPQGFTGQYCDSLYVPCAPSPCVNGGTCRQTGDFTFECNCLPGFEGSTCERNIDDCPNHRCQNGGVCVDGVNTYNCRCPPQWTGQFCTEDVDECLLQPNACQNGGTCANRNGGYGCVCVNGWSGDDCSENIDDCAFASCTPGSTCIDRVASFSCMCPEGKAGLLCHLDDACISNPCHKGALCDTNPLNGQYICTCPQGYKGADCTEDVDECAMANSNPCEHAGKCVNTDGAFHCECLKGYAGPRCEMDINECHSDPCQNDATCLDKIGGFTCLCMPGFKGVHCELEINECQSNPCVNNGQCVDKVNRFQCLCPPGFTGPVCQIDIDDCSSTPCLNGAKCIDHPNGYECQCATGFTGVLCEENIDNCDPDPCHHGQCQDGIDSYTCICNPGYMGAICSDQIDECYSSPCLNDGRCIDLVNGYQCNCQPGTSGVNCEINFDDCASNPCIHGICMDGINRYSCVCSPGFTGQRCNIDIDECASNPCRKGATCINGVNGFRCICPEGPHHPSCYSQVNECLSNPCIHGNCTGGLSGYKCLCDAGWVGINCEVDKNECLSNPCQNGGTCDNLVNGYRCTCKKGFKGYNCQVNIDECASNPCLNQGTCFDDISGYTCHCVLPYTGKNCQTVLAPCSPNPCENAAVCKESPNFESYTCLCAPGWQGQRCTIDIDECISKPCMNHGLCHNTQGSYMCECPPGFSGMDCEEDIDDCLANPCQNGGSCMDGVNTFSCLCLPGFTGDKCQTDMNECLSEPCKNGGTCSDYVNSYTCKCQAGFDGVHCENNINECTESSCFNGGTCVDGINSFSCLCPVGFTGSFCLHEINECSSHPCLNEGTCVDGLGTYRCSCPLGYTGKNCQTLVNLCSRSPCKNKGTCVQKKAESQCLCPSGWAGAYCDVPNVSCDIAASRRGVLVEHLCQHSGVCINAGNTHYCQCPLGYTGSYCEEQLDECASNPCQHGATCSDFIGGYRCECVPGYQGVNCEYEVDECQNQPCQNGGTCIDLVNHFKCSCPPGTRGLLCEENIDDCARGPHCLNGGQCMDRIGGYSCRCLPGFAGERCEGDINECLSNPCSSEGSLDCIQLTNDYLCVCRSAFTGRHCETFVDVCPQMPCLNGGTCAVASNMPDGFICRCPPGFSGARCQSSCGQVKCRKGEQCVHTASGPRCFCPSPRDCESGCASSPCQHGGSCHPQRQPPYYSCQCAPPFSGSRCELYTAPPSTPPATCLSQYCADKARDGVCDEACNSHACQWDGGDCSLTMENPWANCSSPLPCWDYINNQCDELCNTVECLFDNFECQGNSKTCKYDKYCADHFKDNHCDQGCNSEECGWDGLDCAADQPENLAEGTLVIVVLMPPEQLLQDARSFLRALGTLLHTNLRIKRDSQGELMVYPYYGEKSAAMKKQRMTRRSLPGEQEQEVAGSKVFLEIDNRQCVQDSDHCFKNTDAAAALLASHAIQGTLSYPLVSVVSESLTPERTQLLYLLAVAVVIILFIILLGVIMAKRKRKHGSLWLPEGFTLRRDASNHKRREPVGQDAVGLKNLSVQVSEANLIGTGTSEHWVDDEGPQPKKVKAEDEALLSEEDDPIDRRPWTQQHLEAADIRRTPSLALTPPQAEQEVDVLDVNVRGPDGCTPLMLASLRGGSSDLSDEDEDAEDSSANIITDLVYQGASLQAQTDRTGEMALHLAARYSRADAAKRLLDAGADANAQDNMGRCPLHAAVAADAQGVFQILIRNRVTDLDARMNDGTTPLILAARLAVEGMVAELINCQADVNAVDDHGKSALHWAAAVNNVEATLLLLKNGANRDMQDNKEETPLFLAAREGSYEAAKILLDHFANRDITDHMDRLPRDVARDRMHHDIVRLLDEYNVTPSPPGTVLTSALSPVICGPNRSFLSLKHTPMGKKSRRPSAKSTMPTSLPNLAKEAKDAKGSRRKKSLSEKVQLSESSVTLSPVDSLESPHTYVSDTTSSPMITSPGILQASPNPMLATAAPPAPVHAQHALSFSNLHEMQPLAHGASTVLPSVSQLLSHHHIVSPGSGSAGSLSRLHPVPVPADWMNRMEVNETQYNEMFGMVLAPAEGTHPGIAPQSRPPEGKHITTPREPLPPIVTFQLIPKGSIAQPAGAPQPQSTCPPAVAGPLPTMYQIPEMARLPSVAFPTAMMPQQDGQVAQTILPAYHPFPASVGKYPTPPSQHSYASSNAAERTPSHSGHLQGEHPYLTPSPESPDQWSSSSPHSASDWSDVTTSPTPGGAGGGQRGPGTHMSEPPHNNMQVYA

[6] = biological target: Pro-neuregulin-1, membrane-bound isoform (Homo sapiens) (UniProt Q02297); assay: small molecules binding neuregulin-1 protein – biochemical, small-molecule microarray, fluorescence 635/667, psychiatric disease protein project, primary screen (AID 1075); settings: NRG1 binding, 635 nm fluorescence, higher = more signal;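 further: score combines 667 nm spot fluorescence with signal to noise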
[7] = test system: Neuregulin-1 EGF-like domain; assay: small molecules binding NRG1 EGF domain – biochemical, small-molecule microarray, 635 nm fluorescence, primary screen (AID 1081); settings: higher = more signal;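 further: binding of the protein to compounds printed on small-molecule microarray slides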
[8] = FRG1 expression reporter modulators in myotubes – cell-based, C2C12 myotubes, firefly/Renilla luciferase, luminescence, FRG1 inhibition for FSHD, primary screen (AID 1084); settings: FRG1 promoter luciferase, higher = more signal, called active from +8 up or from −8 down
[9] = small molecules captured by biotinylated probe aFST – biochemical, small-molecule microarray, fluorescence 635/667, stem cell growth factor project, primary screen (AID 1086); settings: higher = more signal;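 further: score merges 667 nm fluorescence with signal-to-noise of each printed compound spot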
[10] = binders of probe aHhip on microarray, primary screen, stem cell growth factor project, biochemical, small-molecule microarray, fluorescence 635/667 (AID 1087); settings: higher = more signal;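 further: score merges spot fluorescence at 667nm with spot signal to noise ratio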
[11] = test system: PRMT1 (protein arginine N-methyltransferase 1); assay: small molecules binding arginine methyltransferase PRMT1 – biochemical, small-molecule microarray, 635 nm fluorescence, primary screen (AID 1088); settings: higher = more signal;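 further: binding of Prmt1 protein to compounds spotted on small-molecule microarray slides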
[12] = growth effects on S. cerevisiae YJM789 – YJM789 clinical isolate, OD600, 24 h, basal, primary screen (AID 1089); settings: higher = more signal, called active from +8 up or from −8 down;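 further: growth of clinical yeast isolate S. cerevisiae YJM 789 seeded 1000 cells per well; test concentration not given here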
[13] = S. pombe growth modifiers, basal conditions – strain 972, OD600, 24 h, no modulator, primary screen (AID 1090);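 further: basal condition with compound alone and no growth modifier present; test concentration not given here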; settings: S. pombe 972 growth, higher = more signal, called active from +8 up or from −8 down
[14] = budding yeast growth modifiers under rapamycin – strain BY4716, OD600, 96 h, primary screen (AID 1091); further: test concentration not given here; settings: S. cerevisiae BY4716 + rapamycin, higher = more signal, called active from +8 up or from −8 down
[15] = biological target: Torsin-1A-interacting protein 2 (Homo sapiens) (UniProt Q8NFQ8); assay: small molecules binding lysate-expressed LULL1 – cell lysate, human LULL1 lysate, 635/667 nm fluorescence, primary screen (AID 1092); settings: small-molecule microarray, hLULL1 lysate binding, 635 nm fluorescence; higher = more signal;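 further: probe is lysate of COS7 cells overexpressing human LULL1; score merges per-feature 667 nm fluorescence with signal-to-noise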
[16] = optical density change of DRC41 E. coli – strain DRC41, OD650, 24 h, E. coli filamentation project, primary screen (AID 1093);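 further: MC1000 strain lacking acrAB efflux and sulA so SOS filamentation is blocked; test concentration not given here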; settings: E. coli DRC41 growth, higher = more signal, called active from +8 up or from −8 down
[17] = probe aLefty2 binding to arrayed compounds – biochemical, biotinylated probe, 635/667 nm fluorescence, primary screen (AID 1094); settings: small-molecule microarray, higher = more signal;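 further: score merges spot fluorescence near 667 nm with spot signal-to-noise ratio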
[18] = test system: Noggin (protein binding on small-molecule microarray); assay: small molecules binding Noggin protein – biochemical, 635/667 nm fluorescence, primary screen (AID 1095); settings: 635 nm fluorescence, higher = more signal;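 further: score merges 667 nm feature fluorescence with signal to noise over triplicate slides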
[19] = biological target: Neurogenic locus notch homolog protein 3 (Homo sapiens) (UniProt Q9UM47); assay: small molecules binding NOTCH3 protein – biochemical, 635/667 nm fluorescence, primary screen (AID 1096); settings: small-molecule microarray, 635 nm fluorescence, higher = more signal
Neurogenic locus notch homolog protein 3 (Homo sapiens), sequence (Q9UM47 whole entry, looked up): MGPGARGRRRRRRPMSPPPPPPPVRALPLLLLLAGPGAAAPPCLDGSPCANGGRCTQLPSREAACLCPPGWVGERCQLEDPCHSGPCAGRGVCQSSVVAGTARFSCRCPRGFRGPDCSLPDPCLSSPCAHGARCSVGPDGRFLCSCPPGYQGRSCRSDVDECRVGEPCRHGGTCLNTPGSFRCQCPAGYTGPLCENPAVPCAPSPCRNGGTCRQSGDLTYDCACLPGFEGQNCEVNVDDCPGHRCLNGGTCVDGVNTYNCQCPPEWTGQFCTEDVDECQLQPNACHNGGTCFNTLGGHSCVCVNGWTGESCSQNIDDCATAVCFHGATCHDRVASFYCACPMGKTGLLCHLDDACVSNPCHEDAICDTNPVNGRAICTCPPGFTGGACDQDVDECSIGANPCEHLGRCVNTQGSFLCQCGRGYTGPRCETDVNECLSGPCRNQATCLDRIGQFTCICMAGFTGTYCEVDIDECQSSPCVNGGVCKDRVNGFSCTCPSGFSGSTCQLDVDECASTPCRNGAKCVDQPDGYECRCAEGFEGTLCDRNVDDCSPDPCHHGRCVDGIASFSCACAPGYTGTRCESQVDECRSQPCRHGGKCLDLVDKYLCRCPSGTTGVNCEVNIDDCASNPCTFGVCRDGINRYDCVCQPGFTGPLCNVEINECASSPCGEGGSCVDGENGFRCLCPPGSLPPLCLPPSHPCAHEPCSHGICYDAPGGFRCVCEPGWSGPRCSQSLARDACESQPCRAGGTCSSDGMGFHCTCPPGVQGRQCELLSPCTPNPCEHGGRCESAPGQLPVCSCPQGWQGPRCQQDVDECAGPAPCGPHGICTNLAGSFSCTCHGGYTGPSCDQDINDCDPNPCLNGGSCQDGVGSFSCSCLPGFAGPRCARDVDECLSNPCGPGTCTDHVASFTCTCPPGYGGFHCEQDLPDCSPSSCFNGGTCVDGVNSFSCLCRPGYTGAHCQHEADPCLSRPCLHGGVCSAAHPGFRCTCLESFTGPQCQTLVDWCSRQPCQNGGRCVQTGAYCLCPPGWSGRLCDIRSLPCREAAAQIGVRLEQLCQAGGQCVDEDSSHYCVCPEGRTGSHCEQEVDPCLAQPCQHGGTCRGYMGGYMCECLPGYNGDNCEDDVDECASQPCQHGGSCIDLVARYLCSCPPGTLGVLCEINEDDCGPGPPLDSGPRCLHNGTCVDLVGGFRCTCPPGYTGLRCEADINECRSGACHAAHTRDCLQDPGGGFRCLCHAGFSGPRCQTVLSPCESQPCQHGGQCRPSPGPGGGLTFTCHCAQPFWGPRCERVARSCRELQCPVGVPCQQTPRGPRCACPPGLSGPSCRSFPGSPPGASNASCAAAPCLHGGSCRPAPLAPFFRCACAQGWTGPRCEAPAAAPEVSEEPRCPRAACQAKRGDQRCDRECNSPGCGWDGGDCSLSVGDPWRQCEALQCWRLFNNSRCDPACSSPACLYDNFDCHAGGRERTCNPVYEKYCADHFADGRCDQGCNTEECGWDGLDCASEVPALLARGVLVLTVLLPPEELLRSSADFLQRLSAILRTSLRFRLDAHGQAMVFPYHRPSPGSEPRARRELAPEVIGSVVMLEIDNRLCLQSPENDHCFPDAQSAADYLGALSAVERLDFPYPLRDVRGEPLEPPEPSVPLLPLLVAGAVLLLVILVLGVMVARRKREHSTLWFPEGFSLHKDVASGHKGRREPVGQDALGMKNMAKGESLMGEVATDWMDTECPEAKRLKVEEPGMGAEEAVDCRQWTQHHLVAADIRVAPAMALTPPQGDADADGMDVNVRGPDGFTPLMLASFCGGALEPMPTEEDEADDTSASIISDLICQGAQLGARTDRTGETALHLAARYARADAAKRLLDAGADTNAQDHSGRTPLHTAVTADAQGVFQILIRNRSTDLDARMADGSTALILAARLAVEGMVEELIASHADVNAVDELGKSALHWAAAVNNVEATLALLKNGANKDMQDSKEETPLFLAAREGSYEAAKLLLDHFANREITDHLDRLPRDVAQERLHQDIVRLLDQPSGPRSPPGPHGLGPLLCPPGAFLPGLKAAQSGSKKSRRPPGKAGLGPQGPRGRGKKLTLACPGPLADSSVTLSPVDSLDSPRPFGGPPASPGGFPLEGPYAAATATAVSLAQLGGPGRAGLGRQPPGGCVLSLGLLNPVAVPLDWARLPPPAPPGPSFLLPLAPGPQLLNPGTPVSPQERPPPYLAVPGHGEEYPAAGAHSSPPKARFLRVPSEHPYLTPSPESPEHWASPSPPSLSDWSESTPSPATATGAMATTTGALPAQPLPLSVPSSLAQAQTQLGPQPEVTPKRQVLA

[20] = probe aEGFR binding to arrayed compounds – biochemical, biotinylated probe, 635/667 nm fluorescence, primary screen (AID 1097); settings: small-molecule microarray, higher = more signal;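 further: probe is a biotinylated anti-EGFR antibody binding compounds printed on slides; score combines fluorescence near 667 nm and signal to noise of each spot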

Compound	composite z-score [1]	composite z-score [2]	composite z-score [3]	composite z-score [4]	composite z-score [5]	composite z-score [6]	composite z-score [7]	z-score [8]	composite z-score [9]	composite z-score [10]	composite z-score [11]	z-score [12]	z-score [13]	z-score [14]	composite z-score [15]	z-score [16]	composite z-score [17]	composite z-score [18]	composite z-score [19]	composite z-score [20]
CC1(C)OB(/C=C\CC(OC(=O)c2ccncc2)c2ccccc2)OC1(C)C (stereo not given)	2.93	0.214	0.0262	-1.4	-1.48	0.852	0.181	1.99 (inactive)	-0.0939	-0.0296	-0.477	-1.7 (inactive)	-1.3 (inactive)	1.99 (inactive)	0.962	1.04 (inactive)	1.22	-1.92	-1.73	-0.244
C[C@]1(C(=O)O)c2ccccc2C(=O)N(Cc2cc(C(F)(F)F)cc(C(F)(F)F)c2)[C@H]1c1ccc(CO)cc1	-0.0018	-0.48	-0.152	0.159	-0.0211	-0.179	0.0653	0.192 (inactive)	0.192	-0.236	1.43	0.652 (inactive)	0.559 (inactive)	-0.754 (inactive)	0.834	0.305 (inactive)	-0.141	0.414	0.483	-0.186
C[C@]12C(=O)N(CCO)[C@@H]3C(=O)N(c4ccc(Cl)cc4)CC=CC31O[C@@H]1/C=C\CCCOC(=O)C12 (stereo not given in full)	0.721	-0.581	-0.0985	-0.986	-0.759	1.12	0.0495	0.868 (inactive)	-0.599	-0.132	-0.0919	-0.174 (inactive)	-0.13 (inactive)	0.169 (inactive)	-0.236	0.125 (inactive)	0.034	-0.464	0.0111	-0.216
COCCOC(=O)N1C(=O)[C@@]2(c3cc(C#CCNC(N)=O)ccc31)[C@H](C(=O)N1CCN(c3ncccn3)CC1)[C@H]1C(=O)O[C@H](c3ccccc3)[C@H](c3ccccc3)N1[C@@H]2c1ccc(O)cc1	-1.35	0.0122	-0.282	-0.129	-1.15	-0.37	-0.475	-1.04 (inactive)	-0.874	-0.769	-0.479	-0.357 (inactive)	-0.562 (inactive)	0.0816 (inactive)	1.37	-0.324 (inactive)	-0.547	-1.27	-0.637	-0.384
CC(C)C[C@@H]1NC(=O)[C@@H]2C[C@H](C(=O)NCCCCCCNC(=O)CS)[C@H](c3ccc(O)cc3)N2C1=O	-0.0857	1.48	-0.0202	0.938	0.604	1.35	1.37	0.0812 (inactive)	0.694	-0.0346	1.53	0.279 (inactive)	0.101 (inactive)	0.971 (inactive)	2.93	1.27 (inactive)	0.0277	1.26	1.11	0.0886
COc1c(C)cc(-c2cc3c(c(CCc4ccccc4)n2)[Si](C(C)C)(C(C)C)O[C@H]3c2ccccc2)cc1C	-0.473	-0.0939	-0.166	-0.0024	-0.0773	-0.133	-0.0748	-0.278 (inactive)	0.125	-0.0296	-0.848	0.864 (inactive)	0.307 (inactive)	33.1 (active)	0.0198	-0.899 (inactive)	-0.0519	0.108	0.24	-0.162
COCCCNC(=O)[C@]1(Cc2ccccc2N=[N+]=[N-])N=C(c2ccc(OCCCO)cc2)O[C@@H]1c1ccccc1	0.522	1	0.286	0.232	1.4	1.73	1.27	-2.74 (inactive)	1.14	0.547	1.46	-1.51 (inactive)	-0.982 (inactive)	2.48 (inactive)	3.23	1.1 (inactive)	0.692	-0.0042	0.901	0.377
CN(C)C(=O)[C@]1(CCS(=O)(=O)c2ccccc2)N=C(c2ccc(OCCCO)cc2)O[C@@H]1c1ccccc1CN=[N+]=[N-]	0.04	-0.313	0.0308	0.849	1.55	1.14	1.29	-0.882 (inactive)	1.07	-0.0994	1.55	0.106 (inactive)	0.349 (inactive)	2.18 (inactive)	3.48	0.157 (inactive)	-0.0079	0.136	1.09	-0.025
COc1ccc([Si](C)(C)[C@@H]2[C@@H](CC(=O)N(CCO)Cc3ccccc3)O[C@]3(C(=O)N(Cc4cccc(I)c4)c4ccccc43)[C@H]2C)cc1	2.68	1.17	-0.0422	0.396	0.779	0.496	1.13	-0.939 (inactive)	0.42	0.572	1.46	-0.0171 (inactive)	1.27 (inactive)	3.46 (inactive)	0.444	0.645 (inactive)	0.0553	1.51	1.07	0.0102
CCCCC(=C=CC[C@@H](O)c1ccccc1OCCO)C[C@@H](O)c1ccccn1	0.0106	0.362	-0.102	0.23	0.418	0.69	0.327	-1.14 (inactive)	-0.0288	-0.0645	1.35	0.0466 (inactive)	-0.314 (inactive)	-1.14 (inactive)	2.3	0.0399 (inactive)	-0.119	0.191	0.311	-0.0238
C[N+](C)(C)CCCC[C@@H]1NC(=O)[C@H]2C[C@@H](C(=O)NCCCCCN)[C@@H](c3ccc(O)cc3)N2C1=O	0.0912	1.95	-0.0593	0.873	0.717	1.79	1.21	-0.0231 (inactive)	1.2	0.0722	1.54	-0.407 (inactive)	-2.01 (inactive)	-1.2 (inactive)	3.06	-0.162 (inactive)	0.0829	1.57	1.11	0.152
C[N+](C)(C)CCCC[C@@H]1NC(=O)[C@H]2C[C@@H](C(=O)O)[C@@H](c3ccc(O)cc3)N2C1=O	0.348	0.211	-0.133	-0.0114	0.288	0.45	1.3	4.06 (inactive)	-0.166	-0.199	0.777	-1.56 (inactive)	-1.28 (inactive)	-0.5 (inactive)	2.61	1.26 (inactive)	-0.0481	0.447	0.5	-0.158
CCOC(=O)C[C@H]1[C@H](OC(=O)c2cc3ccccc3oc2=O)[C@@H](NC(=O)Cc2ccc(OC)cc2)c2cc(OCCCO)ccc2N1C(=O)Cc1ccc(OC)cc1	-0.545	0.58	-0.125	0.527	0.791	0.185	0.507	-1.39 (inactive)	1.43	-0.179	0.638	-0.903 (inactive)	-1.04 (inactive)	-1.79 (inactive)	1.65	1.52 (inactive)	-0.058	0.534	0.91	-0.0313
COC(=O)[C@H](Cc1ccccc1)N1CC(C)(OC)O[C@@H](Cc2ccccc2)[C@H]1/C=C/C1CC1 (stereo not given in full)	0.016	0.12	-0.073	-0.194	0.144	0.0246	0.484	-0.218 (inactive)	-0.205	-0.331	0.38	0.0394 (inactive)	-2.37 (inactive)	-0.184 (inactive)	0.638	-0.0718 (inactive)	-0.124	-0.305	-0.68	-0.15
CCCCCCCCCCC(O)C1C=CC2C(=O)N(C)C(=O)C2N1Nc1ccccc1 (stereo not given)	0.889	0.149	-0.229	-1.07	-0.932	0.0962	-0.101	0.767 (inactive)	-0.191	-0.469	-1.19	0.875 (inactive)	-1.53 (inactive)	0.882 (inactive)	0.8	-1.87 (inactive)	-0.405	-0.387	-1.4	-0.247
COC(=O)[C@@]1(Cc2ccc(F)cc2)[C@H]2c3cc(C(=O)N(C)C)n(Cc4ccc(C(F)(F)F)nc4)c3C[C@H]2CN1C(=O)c1ccccc1	1.5	0.474	0.0642	0.69	1.74	2.03	1.18	-0.909 (inactive)	1.97	0.264	1.32	0.538 (inactive)	0.909 (inactive)	4.36 (inactive)	3.71	-0.366 (inactive)	0.317	0.108	1.02	0.379
COc1ccc(CCNC(=O)[C@@]2(C)c3ccccc3C(=O)N(Cc3ccc(OC(F)(F)F)cc3)[C@H]2c2ccc(CO)cc2)cc1	-1.45	0.197	-0.0211	0.0093	0.484	0.41	1.12	-4.33 (inactive)	0.122	-0.679	1.55	-0.219 (inactive)	-0.553 (inactive)	0.997 (inactive)	2.25	-0.663 (inactive)	-0.403	1.11	0.743	0.686
COCCOC(=O)N1C(=O)[C@@]2(c3cc(C#CCCO)ccc31)[C@H](c1ccc(O)cc1)N1[C@H](c3ccccc3)[C@H](c3ccccc3)OC(=O)[C@H]1[C@@H]2C(=O)NC[C@H](O)c1ccccc1	-0.0825	0.332	-0.0271	0.589	0.163	1.25	1.29	-1.69 (inactive)	0.0962	-0.0645	1.53	1.08 (inactive)	0.933 (inactive)	3.26 (inactive)	2.15	1.76 (inactive)	-0.195	0.697	1.03	-0.103
CO[C@H]1O[C@H](CO)[C@@H](OC(=O)CCc2ccccc2)[C@@H]2OC(=O)[C@@H](Cc3ccc4ccccc4c3)C/C=C/C[C@H](Cc3ccc4ccccc4c3)C(=O)O[C@@H]12	-0.129	0.693	-0.179	-0.0304	-0.641	0.617	-0.127	-1.72 (inactive)	-0.354	-0.0994	0.505	-2.4 (inactive)	-2.22 (inactive)	11.7 (active)	0.784	0.149 (inactive)	-0.138	-0.701	-1.26	-0.206
